Compound activity deposited in PubChem by National Center for Advancing Translational Sciences (NCATS).
DT40 TDP1 CPT: qHTS for Inhibitors of human tyrosyl-DNA phosphodiesterase 1 (TDP1): qHTS in cells in presence of CPT; chicken DT40 Tdp1-/-;hTDP1 cells + 20 nM CPT, ATP luminescence, 48 h; Potency, µM (highest dose often 46.2 µM), for the others: at the top dose activity change, negative = growth inhibition, hits mostly inhibitors; 12% of 420,000 active; AID 686979, 2013; further: potency means the concentration at half of the fitted maximal effect; nearly all actives have a fitted effect of over 55% in size
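Chicken DT40 Tdp1-/- cells complemented with human TDP1, 400 cells/well, exposed to compounds plus 20 nM camptothecin for at least 48 h at 37 C; viability read as ATP content by CellTiter-Glo luminescence.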
ELG1 DNA repair: qHTS screen for small molecules that inhibit ELG1-dependent DNA repair in human embryonic kidney (HEK293T) cells expressing luciferase-tagged ELG1; HEK293T ELG1-luciferase reporter, luminescence, 16 h; DNA damage induced by 5-fluorouridine; Potency, µM (top dose mostly 46.1 µM), for the others: at the highest dose activity change, negative = inhibition, most hits filed as inhibitors; 2.3% of 330,000 active; further: potency means the concentration at half of the fitted maximal effect; nearly all actives have a fitted effect of over 55% in size
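Overnight (16 hr) co-exposure of 2,000 cells/well to 5-fluorouridine and compound at 37 °C preceded detection. Luciferase was quantified via ONE-Glo luminescence; loss of signal denotes inhibition.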
TDP1 cell noCPT: qHTS for Inhibitors of human tyrosyl-DNA phosphodiesterase 1 (TDP1): qHTS in cells in absence of CPT | DT40 Tdp1-/- hTDP1 cells, no CPT, ATP luminescence, 48 h | Potency, µM (series often up to 46.2 µM), for inactives: at the highest dose activity change, negative = growth inhibition, usual class: inhibitors | 15% of 420,000 active; further: potency means the concentration at half of the fitted maximal effect; nearly all actives have a fitted effect of over 55% in size
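Chicken DT40 Tdp1-/- cells complemented with human TDP1, screened without camptothecin (DMSO vehicle only), 400 cells/well. Compounds pin-transferred, cells incubated at 37 °C for at least 48 hr. Growth read as ATP-dependent luminescence (CellTiter-Glo, 30 min at RT).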
HT1080NT lethal: qHTS for induction of synthetic lethality in tumor cells producing 2HG: qHTS for the HT-1080-NT fibrosarcoma cell line. HT-1080-NT fibrosarcoma viability, CellTiter-Glo ATP luminescence, 48 h. Potency, µM (doses to about 46.1 µM), for inactives: at the highest dose activity, negative = less viability, usual class: cytotoxic. 1.6% of 360,000 active. AID 686970, 2013;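 further: NT is the 2HG producing partner of a matched IDH1 knockdown line; potency means the concentration at half of the fitted maximal effect; 0% = DMSO-treated cells and -100% = media-only wells without cells; nearly all actives have a fitted effect of over 55% in size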
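HT-1080-NT; 750 cells/well; 5% FBS RPMI; 48 h compound, 37 degrees C; CellTiter-Glo luminescence; curve fitting and curve-class assignment.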
IL1B secr inh: qHTS for Inhibitors of Inflammasome Signaling: IL-1-beta AlphaLISA Primary Screen | THP-1 LPS/ATP IL-1B secretion, AlphaLISA, 16 h; hits give low values | activity change, % at 57.5 µM | 4.7% of 360,000 active | AID 743279, 2014; in the data active means activity change below about -50%; inconclusive means mostly about -30% to -49%
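THP-1 cells pretreated 1 hr with compounds (up to 57.5 uM final), then stimulated with LPS (250 ng/mL final) plus ATP (1.25 mM final); secreted IL-1B measured by AlphaLISA after 16 hr, decreased signal indicating inhibition.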
HT1080 IDH1KD tx: qHTS for induction of synthetic lethality in tumor cells producing 2HG: qHTS for the HT-1080-IDH1KD cell line; Potency, µM (doses to about 46.1 µM), for the others: top-dose activity, negative = toxicity, hits mostly cytotoxic; AID 686971, 2013; HT-1080 IDH1 knockdown viability, ATP luminescence, 48 h; 2% of 360,000 active;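 further: potency means the concentration at half of the fitted maximal effect; 0% = DMSO wells and -100% = cell-free medium wells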
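Assay cells: HT-1080 with IDH1 knockdown, 750 per well, RPMI/5% FBS. Exposure: 48 h at 37 °C following 2 h pre-incubation. Read: CellTiter-Glo luminescence; fitted concentration-response, curve class assigned.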
Active calls of the source: *; ? = inconclusive; nt = no result given; [ ] = remark or other dose. Hits are enriched below; roughly 19% of the tested compounds scored in any of these assays. Unless noted, the call rests on the fitted dose curve; in most records, active means well fitted curve in the direction sought with a large enough effect; inconclusive means small, poorly fitted or top-dose-only effect, or another doubt; inactive means no such curve, though single readings can be large; an effect the other way counts as inactive or inconclusive. Unless noted, on the % scale 0 is the no-effect control and ±100 the full control effect.

SMILES | DT40 TDP1 CPT | ELG1 DNA repair | TDP1 cell noCPT | HT1080NT lethal | IL1B secr inh | HT1080 IDH1KD tx
C=CC(=O)N1C/C(=C/c2ccccc2)C(=O)/C(=C\c2ccccc2)C1 | 0.73µM* | nt | 0.73µM* | -2% | -103* | 4.1µM*
O=C(CSc1ncnc2ccccc12)c1ccco1 | ? | ? | 21µM* | -4% | -10 | -1%
NS(=O)(=O)c1ccc(NC(=O)c2cc(-c3cc(Cl)ccc3O)n[nH]2)cc1 | -7% | 5.2µM* | ? | ? | -29 | 18µM*
O=C(CSc1nnc(COc2cccc3cccnc23)o1)c1ccc(F)cc1 | 4.1µM* | ? | 4.1µM* | 10µM* | -3 | 5µM*
C[C@H](CO)N1C[C@H](C)[C@@H](CN(C)C(=O)Nc2ccc(C(F)(F)F)cc2)Oc2ccc(NS(=O)(=O)c3ccc(F)cc3)cc2C1=O | ? | -12% | 23µM* | -15% | -23 | -18%
COc1ccc2nc(C(F)(F)Cl)c(C#N)c(N)c2c1 | ? | 15% | ? | -10% | -72* | -18%
Cc1cccc2nc(CSc3nc4[nH]ncc4c(=O)n3-c3ccccc3Cl)cc(=O)n12 | 15µM* | -20% | 21µM* | -12% | -6 | -11%
COc1ccc(S(=O)(=O)N2CCOC2CNC(=O)C(=O)NCCCN2CCOCC2)cc1 (centres undefined) | 2% | 3% | -3% | 1% | 8 | 1%
CCCCCCSc1ccc(-c2nc3cnccn3c2NC2CCCCC2)cc1 | ? | nt | ? | 1% | 14 | 4%
Cc1cccc(OCCSc2nc3ccccc3n2CC(=O)O)c1 | 1% | -9% | -3% | -7% | -16 | -1%
Cc1cccc(C(=O)N2CCC(=O)N([C@H](COCc3cccc(C(F)(F)F)c3)Cc3ccccc3)CC2)c1 | ? | nt | 16µM* | ? | -1 | ?
Fc1ccc(-c2cc(-c3nc(-c4ccccc4)no3)[nH]n2)cc1 | -16% | nt | -27% | nt | nt | nt
COC(=O)c1ccc(CSc2nc3ccccc3c(=O)n2C)o1 | 15µM* | 3% | ? | -17% | ? | -1%
Clc1ccc(CN2CCC(c3nc4ccc(Cl)cc4[nH]3)CC2)cc1 | 16µM* | ? | 12µM* | -10% | -61* | -26%
CCOc1ccc(CC(=O)NCC(c2cccs2)S(=O)(=O)c2ccc(F)c(C)c2)cc1 (centres undefined) | 0% | nt | -12% | nt | nt | nt
Cc1ccc(Cc2c(-c3ccc(Cl)cc3)nc3ccc(Br)cn23)cc1 | 16µM* | nt | 26µM* | -11% | 43 | -16%
O=C(Nc1cccc(S(=O)(=O)N2CCCCC2)c1)[C@@H]1CCCN1S(=O)(=O)c1ccccc1C(F)(F)F | ? | nt | 23µM* | -6% | ? | 2%
Cc1ccc(N2C(=O)c3ccccc3NC2(C(=O)O)c2ccccc2)cc1Cl (centres undefined) | -2% | ? | 10% | 0% | 2 | ?
COCCN1C[C@@H](CO)O[C@@H](n2cnc3c(NCc4ccc(F)cc4)ncnc32)C1 | -27% | nt | -11% | ? | 10 | 29%
COc1cc(Cl)ccc1NC(=S)N(CCCN1CCOCC1)Cc1cn(C)c2ccccc12 | 16µM* | ? | 21µM* | ? | ? | ?
CCOc1ccccc1N1CC(C(=O)Nc2cc(Cl)ccc2C)CC1=O (centres undefined) | 3% | -19% | -15% | -11% | -2 | 1%
CCC(=O)Nc1ccccc1-c1nc2ccccc2n(C(C)C(=O)Nc2ccc(OC)cc2)c1=O (centres undefined) | ? | nt | 15µM* | nt | nt | nt
Cc1cc(C)c(C(=O)COC(=O)c2cccc(S(=O)(=O)NCc3ccccc3)c2)cc1C | ? | ? | 16µM* | -10% | 23 | -2%
O=C(N1CCCCC1)C1(S(=O)(=O)c2ccccc2)CC=CC1 | 21µM* | 22% | 8.2µM* | 15% | 16 | 18%
Cc1ccc(Cl)cc1-n1c(=O)c2sc3ccccc3c2n(CC(=O)NC2CCCC2)c1=O | -28% | nt | ? | nt | nt | nt
SMILES | DT40 TDP1 CPT | ELG1 DNA repair | TDP1 cell noCPT | HT1080NT lethal | IL1B secr inh | HT1080 IDH1KD tx
COc1ccc(Cl)cc1S(=O)(=O)N1CCC(C(=O)NCCC2=CCCCC2)CC1 | 23µM* | -8% | ? | 2% | -17 | -11%
CCOc1ncccc1C(=O)OCC(=O)Nc1cc(S(=O)(=O)N2CCOCC2)ccc1Cl | -24% | -20% | -13% | 5% | 12 | -2%
O=C(NC1CCCCC1)C(c1ccc(F)cc1)N(Cc1ccco1)C(=O)Cn1nnc2ccccc21 (centres undefined) | -23% | 2% | -16% | -17% | 9 | -28%
Cc1ccc(OCCCCn2nnc3sc4c(c3c2=O)CCC(C)C4)cc1 (centres undefined) | -14% | nt | -9% | nt | nt | nt
CCCCc1cc(=O)oc2cc(O)cc(O)c12 | 3% | -13% | 9.2µM* | -20% | 36 | -12%
CC(=O)N1c2ccc(S(=O)(=O)N(C)CC(=O)NC(C)c3ccccc3)cc2CC1C (centres undefined) | ? | 2% | -6% | 19% | 9 | 10%
CCN(C(=O)c1c([N+](=O)[O-])cnn1C)c1ccccc1 | -21% | nt | -16% | 11% | -9 | 5%
COc1ccc(C(=O)N/C(=C\c2ccc(-c3cccc([N+](=O)[O-])c3)o2)C(=O)NCCCN2CCOCC2)cc1 | ? | nt | 16µM* | ? | -25 | ?
FC(F)(F)c1cccc(NC(=S)NC(c2ccccc2)c2ccccc2)c1 | 3.7µM* | -17% | 5.2µM* | ? | -1 | ?
Cc1ccoc1C(=O)N1CCN(C(=O)c2occc2C)CC1 | -5% | 5% | -19% | 8% | -7 | 7%
Cn1cc(CNC(=O)c2ccc3nc(Cc4ccccc4F)oc3c2)cn1 | -21% | ? | ? | -2% | -4 | -4%
O=[N+]([O-])c1cc([N+](=O)[O-])c(Oc2cc(Cl)cc(Cl)c2)cc1NN1CCCCC1 | -18% | ? | 11% | -8% | 11 | -7%
COC(=O)c1c(NC(=O)COc2cc(C)c(Cl)c(C)c2)sc2c1CCCC2 | 0% | nt | 16% | nt | nt | nt
